Experimental data from PubChem BioAssay (NCI).
The panel holds about 83,000 compounds, 20% with a hit somewhere; the sample as a whole holds those more often.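 Step 1: grow cells in 96-well plates. Step 2: add test compound at a single concentration. Step 3: incubate 48 h. Step 4: record percent growth.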 Unmarked numbers belong to inactive results. The source made the active and inactive calls. Rule for the calls: active = growth percent below 10; inactive = the rest.

These compounds were tested on HL-60(TB) leukemia (assay: NCI-60 one-dose screen, 48 h (100 = growth as untreated, 0 = no growth, -100 = all killed)). Details: 10 µM unless noted.

| SMILES | growth |
| --- | --- |
| O=[N+]([O-])c1ccc(/C=N\Nc2ccccc2)cc1 | 94.6% |
| CCN1C(=O)N(CC)C2C1NC(=S)N2/N=C/c1ccc(OC)cc1 (stereo not given) | -12.1% (active) |
| O=Nc1c2cccnc2n2nnc3ccc(Cl)cc3c12 | -48.7% (active) |
| CC(=O)c1cc(C(=O)c2ccc3c(c2)Sc2ccccc2N3)c2cc(C)ccn12 | 2.96% (active) |
| CCn1c(Sc2nnc(NC(=O)CSC(=S)N3CCCCC3)s2)nc2c1c(=O)n(C)c(=O)n2C | 95% |
| CC(=O)NCc1cc(C)c(C)cc1C | 99.2% |
| COc1cccc(-c2nc(-c3ccc(NC(=O)c4ccccc4)cc3)[nH]c2-c2ccnc(Br)c2)c1 | -34% (active) |
| N#CC1=C(N)Oc2ccc3ccccc3c2C1c1ccc([N+](=O)[O-])cc1 (stereo not given) | 39.8% |
| O=C1OCC2=C1C(c1cccc(F)c1)c1cc3c(cc1N2CCO)OCCO3 (stereo not given) | -34.5% (active) |
| CN1C(=O)C2(NN=C(c3cccc4ccccc34)S2)c2ccccc21 (stereo not given) | 34.7% |
| Nc1nc2c(c3cnccc13)C(c1cccc(Cl)c1)Cc1cnccc1-2 (stereo not given) | 4.89% (active) |
| N/C(=N\OC(=O)c1ccccc1)C(C(=O)NOC(=O)c1ccccc1)C1CCCCC1 (stereo not given) | 1.73% (active) |
| CC(C)(CCc1ccccn1)C(=O)CCCc1ccccn1 | 103% |
| COc1cc(-c2nn(-c3cccc(NC(=O)NCCNS(=O)(=O)c4ccc(Cl)cc4)c3)cc2-c2ccncc2)ccc1Cl | 1.37% (active) |
| OC1(c2ccc(Cl)c(C(F)(F)F)c2)CCN(CCCC(c2ccc(F)cc2)c2ccc(F)cc2)CC1 | -49.6% (active) |
